Compound activity deposited in PubChem by National Center for Advancing Translational Sciences (NCATS).
This excerpt belongs to a sample that is enriched for hits.
nsP2pro primary = inhibitors of chikungunya virus nsP2 protease. Potency, µM (titrated, usually from 24.9 µM), hits mostly inhibitors. 31,000 compounds, 1.1% hits. FRET peptide cleavage, nsP2pro, fluorescence 1 h; note: nearly all actives have a fitted effect of over 60% in size
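Purified recombinant nsP2pro (150 nM final) in 10 mM Tris-HCl pH 8.0 with 0.01% Tween 20 was preincubated 15 min at room temperature with compound (7 concentrations, up to 25 uM). FRET peptide 2 substrate (2.5 uM final) was then added; fluorescence was read after 1 h.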
CHIKV nsP2 cell = secondary cell-based test for CHIKV nsP2 protease inhibitors; shares compounds with nsP2pro primary; cell-based CHIKV nsP2 protease reporter assay; Potency, µM (titrated, usually from 51.1 µM), usual class: inhibitors; 450 compounds, 10% hits; AID 1964100; note: nearly all actives have a fitted effect of over 70% in size
Target sequence (Q8JUX6 220-798 limits assumed): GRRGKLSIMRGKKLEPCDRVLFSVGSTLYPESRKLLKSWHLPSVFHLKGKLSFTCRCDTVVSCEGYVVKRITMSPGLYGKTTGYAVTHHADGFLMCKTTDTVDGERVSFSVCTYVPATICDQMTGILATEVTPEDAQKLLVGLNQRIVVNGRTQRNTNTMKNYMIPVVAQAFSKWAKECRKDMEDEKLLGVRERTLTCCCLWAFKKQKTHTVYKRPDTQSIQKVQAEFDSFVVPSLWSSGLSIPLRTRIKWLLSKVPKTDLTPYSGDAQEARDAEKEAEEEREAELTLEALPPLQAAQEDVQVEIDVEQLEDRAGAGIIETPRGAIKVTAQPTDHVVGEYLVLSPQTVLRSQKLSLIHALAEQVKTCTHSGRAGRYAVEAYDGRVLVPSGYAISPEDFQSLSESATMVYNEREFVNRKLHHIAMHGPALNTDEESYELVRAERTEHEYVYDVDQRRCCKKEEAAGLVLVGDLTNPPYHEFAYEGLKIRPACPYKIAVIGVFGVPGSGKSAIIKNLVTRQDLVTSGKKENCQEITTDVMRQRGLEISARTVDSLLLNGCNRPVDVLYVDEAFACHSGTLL
CHIKV NSP2 FL = selectivity test for CHIKV nsP2 protease inhibitors: full-length NSP2 | shares compounds with nsP2pro primary | Full-length CHIKV NSP2 protease enzymatic counterscreen | Potency, µM (titrated, usually from 50.7 µM), most hits filed as inhibitors | 410 compounds, 39% hits; note: nearly all actives have a fitted effect of over 65% in size
Furin counterscr = human furin inhibition, counterscreen for nsP2pro inhibitors. shares compounds with nsP2pro primary. Recombinant human furin enzymatic counterscreen, fluorogenic substrate. Potency, µM (highest dose often 50.6 µM), hits mostly inhibitors. 410 compounds, 6% hits
NS23 peptide cs = blocks CHIKV nsP2 protease cleavage of endogenous NS2/3 peptide; 410 compounds, 34% hits; Purified CHIKV nsP2 protease, endogenous NS2/3 peptide cleavage; Potency, µM (top dose mostly 51 µM), most hits filed as inhibitors; shares compounds with nsP2pro primary; note: nearly all actives have a fitted effect of over 55% in size
Papain cs = selectivity counter-screen for CHIKV nsP2 protease inhibitors: papain; shares compounds with nsP2pro primary; purified papain protease activity, enzymatic inhibition; Potency, µM (series often up to 51 µM), usual class: inhibitors; 410 compounds, 5% hits
nsP2pro conf qHTS = CHIKV nsP2 protease inhibition, confirmatory qHTS; CHIKV nsP2 protease enzymatic activity, qHTS; AID 1964105; Potency, µM (highest dose often 25.5 µM), most hits filed as inhibitors; shares compounds with nsP2pro primary; 410 compounds, 43% hits; note: nearly all actives have a fitted effect of over 75% in size
HCV NS3 counter = selectivity counter-screen for CHIKV nsP2 protease inhibitors: HCV NS3/4A | 410 compounds, 20% hits | Potency, µM (doses to about 50.9 µM), usual class: inhibitors | shares compounds with nsP2pro primary | HCV NS3/4A protease biochemical counterscreen | AID 1964106; note: nearly all actives have a fitted effect of over 55% in size
Each line names hits and unclear results; the compound was inactive in the other large screens (follow-up assays come after a bar, where shown). Calls come from the whole dose curve.

CN(C)CC(=O)N1CCC[C@@H](n2nc(-c3ccc(Oc4ccccc4)cc3)c3c(N)ncnc32)C1	none
CCCN(Cc1cccs1)c1ncnc2ccc(-c3ccc4c(c3)OCO4)cc12	none
CCn1c2ccccc2c2cc(CNC)ccc21	none
C=C/C=C\CC1=C(C)[C@@H](OC(=O)[C@H]2[C@H](C=C(C)C)C2(C)C)CC1=O	none
O=C1C=CC2OC(c3ccccc3)C(O)C2O1 (stereo not given)	nsP2pro primary inconclusive | CHIKV nsP2 cell inconclusive | CHIKV NSP2 FL inconclusive | Furin counterscr inactive | NS23 peptide cs inconclusive | Papain cs inactive | nsP2pro conf qHTS inconclusive | HCV NS3 counter inconclusive
COC(=O)N(C)Cc1cccc(N2CCN(S(=O)(=O)c3cccc4ccccc34)CC2)c1F	none
COc1ccc(CN2CCc3ncc(C(=O)NCc4ccc5c(c4)OCO5)n3CC2)cn1	none
O=C(Nc1nc(-c2ccccc2)cs1)c1ccncc1NS(=O)(=O)c1ccccc1	none
O=C(CCC1CCCC1)N1CC(N(Cc2ccccn2)C(=O)Nc2ccccc2)C1	none
Cn1cc(-c2cnc(Nc3ccc(F)cc3)c3c2CCO3)cn1	none
CCCSS/C(CCO)=C(\C)N(C=O)Cc1cnc(C)nc1N	nsP2pro primary 8.8µM | CHIKV nsP2 cell inactive | CHIKV NSP2 FL 16µM | Furin counterscr inactive | NS23 peptide cs inconclusive | Papain cs inactive | nsP2pro conf qHTS 8µM | HCV NS3 counter inactive
CCCNC(=O)N1CCOC[C@H](Oc2ccc(OC)cc2)C1	none
Cc1ccc(S(=O)(=O)Nc2cc(SCC(=O)O)c(O)c3ccccc23)cc1[N+](=O)[O-]	none (no result: nsP2pro primary) | CHIKV nsP2 cell inconclusive | CHIKV NSP2 FL 4.11µM | Furin counterscr inactive | NS23 peptide cs 2.59µM | Papain cs 18.3µM | nsP2pro conf qHTS 0.895µM | HCV NS3 counter inactive
Nc1cc(F)ccc1NC(=O)c1ccc(CNC(=O)/C=C/c2cccnc2)cc1	none
Cn1nnnc1SCC1=C(C(=O)O)N2C(=O)[C@H](NC(=O)C(O)c3ccccc3)C2SC1 (stereo not given in full)	none
Cc1cc(-c2ccc(N=Nc3ccc4c(S(=O)(=O)O)cc(S(=O)(=O)O)c(N)c4c3O)c(C)c2)ccc1N=Nc1ccc2c(S(=O)(=O)O)cc(S(=O)(=O)O)c(N)c2c1O	nsP2pro primary 12.4µM
CCOC(=O)c1ccccc1C(=O)OCC	none
CN(C)c1ccc(CNc2nc(-c3ccco3)nn2C(=O)c2cccc([N+](=O)[O-])c2)cc1	none
COc1cccc(CCC(=O)N2CCCCC2c2nc(-c3ccncc3)n[nH]2)c1 (stereo not given)	none
O=C(Nc1nc(-c2ccccc2)cs1)c1ccncc1NS(=O)(=O)c1ccc(F)cc1	none
CC(C)NC[C@H](O)COc1ccc(CCOCC2CC2)cc1	none
Cc1cnc(C2CCOCC2)n1CC1CCN(C(=O)c2cccnc2)CC1	none
Cc1ccccc1-c1noc(-c2cccnc2NCc2ccco2)n1	none
Cc1[nH]cnc1CN1CCc2nc(C(=O)NCCOc3ccccc3)oc2CC1	none
CCOC(=O)c1cnn(-c2ccc(NC(=O)C(Cl)=C(Cl)Cl)cc2)c1C(F)(F)F	none
CC(C)C1=NOC2(CCN(C(=O)C3CCCC3)CC2)C1	none
CCOc1cc(CN2CCC(C(Cc3ccccc3F)N(C)C(=O)c3cccs3)CC2)ccc1O (stereo not given)	none
CCN1CCN(c2ncc3c(n2)CCN(Cc2ccc(OC)c(OC)c2)C3)CC1	nsP2pro primary 11µM
CC[C@@H]1CCN[C@H](C(=O)N[C@@H]([C@H]2O[C@H](SC)[C@H](O)[C@@H](O)[C@H]2O)[C@H](C)Cl)C1	none
CC(=O)[O][Hg][c]1ccccc1	nsP2pro primary 1.2µM | CHIKV nsP2 cell 1.3µM | CHIKV NSP2 FL 1.8µM | Furin counterscr 1.2µM | NS23 peptide cs 4.6µM | Papain cs inactive | nsP2pro conf qHTS 0.36µM | HCV NS3 counter inconclusive
CCN1CCN(c2ncc3c(n2)CCN(Cc2ccc(C)s2)C3)CC1	none
Cc1c(C(=O)NCc2cccc(F)c2)oc2c1-c1[nH]ncc1CC2	none
NC(N)=NCCC[C@@H](N)C(=O)N[C@@H](CCCN=C(N)N)C(=O)N1CCC[C@H]1C(=O)N1C[C@H](O)C[C@H]1C(=O)NCC(=O)N[C@@H](Cc1cccs1)C(=O)N[C@@H](CO)C(=O)N1Cc2ccccc2C[C@@H]1C(=O)N1[C@H](C(=O)N[C@@H](CCCN=C(N)N)C(=O)O)C[C@@H]2CCCC[C@@H]21	none
O=C(Nc1ccc2c(N3CCOCC3)ncnc2c1)c1cccc(Cl)c1	none
Cc1ccc(CNC(=O)c2nc(SCc3ccc(F)cc3)ncc2Cl)cc1	none
Cc1cc(C)nc(NC(=S)N2CCN(c3ccc(F)c(F)c3F)CC2)c1	none
CNc1nc2c(s1)C(c1ccc(Cl)cc1)CC(=O)N2 (stereo not given)	nsP2pro primary 3.16µM | CHIKV nsP2 cell inactive | CHIKV NSP2 FL 2.91µM | Furin counterscr inactive | NS23 peptide cs 8.19µM | Papain cs inactive | nsP2pro conf qHTS 5.65µM | HCV NS3 counter inactive
O=C1NC(Cc2c[nH]c3ccccc23)C(=O)NC1Cc1c[nH]c2ccccc12 (stereo not given)	nsP2pro primary 6.1µM | CHIKV nsP2 cell inactive | CHIKV NSP2 FL inactive | Furin counterscr inactive | NS23 peptide cs inactive | Papain cs inconclusive | nsP2pro conf qHTS inactive | HCV NS3 counter inactive
Cc1nc([C@](C)(O)CO)sc1-c1cnc(N)c(O[C@H](C)c2cc(F)ccc2-n2nccn2)c1	nsP2pro primary 7.9µM | CHIKV nsP2 cell inactive | CHIKV NSP2 FL inactive | Furin counterscr inactive | NS23 peptide cs inactive | Papain cs inactive | nsP2pro conf qHTS inactive | HCV NS3 counter inactive
Cc1cc(C)nc(NC(=S)N2CCN(c3cc(Cl)cc(C(F)(F)F)c3)CC2)c1	none
Cc1cc(C)nc(NC(=S)N2CCN(c3cc(Cl)c(Cl)cc3Cl)CC2)c1	none
COc1ccc(-c2noc(-c3cccnc3NCc3ccco3)n2)cc1	nsP2pro primary inconclusive | CHIKV nsP2 cell inactive
CCN1CCN(CC(O)COc2cccc(CNCc3cnn(CC)c3)c2)CC1 (stereo not given)	none
CC(=O)c1ccc(NC(=O)c2cnn3c(C)cc(C)nc23)cc1	none
COc1ccc(Cl)cc1C(=O)Nc1ccc(-c2nnc3n2CCCCC3)cc1	none
CN1CCN(C2=Nc3ccccc3Cc3ccccc32)CC1	none
O=S(=O)(Cl)c1ccc(-c2ccccc2)cc1	none
O=S(=O)(Nc1nc2ccccc2s1)c1ccc(NCc2ccc(Br)cc2O)cc1	none
CC(O)CC(=O)O (stereo not given)	nsP2pro primary 15.9µM
COCC(=O)N[C@@H]1CN(Cc2cn(C)nc2C)C[C@H]1CO	none
Cc1nc(N(C)C2CCCCC2)ncc1C(C)NC(=O)C1(CO)CC1 (stereo not given)	none
COCCn1c(C)cc(O)c(C(c2ccccc2OC)N2CCN(c3ccccc3)CC2)c1=O (stereo not given)	nsP2pro primary inconclusive | CHIKV nsP2 cell inactive
